Experimental data reported in PubChem BioAssay (NCI).
This is part of a sample that, as a whole, favours compounds with a hit. Of some 79,000 tested, about 15% had one in any assay. Activity calls are given as the source filed them. Cut-off read from the data, not from the text of the source: active = growth inhibition above about 70%; inactive = the rest.

Tests used:
[1] = NCI Yeast Anticancer Drug Screen. Data for the rad50 strain (AID 155);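 note: 0% = growth of vehicle-only cultures of the same strain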; details: S. cerevisiae rad50 strain growth inhibition, active compounds read high
Method in brief: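 Genetically altered yeast (DNA repair pathway); compound treatment; growth inhibition vs vehicle ctrl.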

[2] = NCI Yeast Anticancer Drug Screen. Data for the mec2-1 strain (AID 157); details: S. cerevisiae mec2-1 strain, active compounds read high
Method in brief: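 mec2-1 yeast strain, carrying an alteration in DNA damage repair or cell cycle control, was exposed to compounds; growth inhibition was measured relative to vehicle-treated controls.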

[3] = NCI Yeast Anticancer Drug Screen. Data for the sgs1 mgt1 strain (AID 161);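 note: 0% = growth of cultures given vehicle only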; details: S. cerevisiae sgs1 mgt1 strain, active compounds read high
Method in brief: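 Compounds are added to genetically altered yeast, and growth is compared with cultures given vehicle alone to give percent inhibition.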

[4] = NCI Yeast Anticancer Drug Screen. Data for the cln2 rad14 strain (AID 165);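 note: 0% = growth equal to vehicle treated cultures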; details: S. cerevisiae cln2 rad14 strain, active compounds read high
Method in brief: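 Yeast carrying cln2 and rad14 alterations (cell cycle control and DNA damage repair) were exposed to compounds. Growth inhibition was measured against vehicle-treated controls.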

[5] = NCI Yeast Anticancer Drug Screen. Data for the bub3 strain (AID 167); details: S. cerevisiae bub3 mutant strain, active compounds read high
Method in brief: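 Yeast carrying a defined mutation is treated with each compound, and growth is compared with that of vehicle-exposed cells to give inhibition.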

[6] = NCI Yeast Anticancer Drug Screen. Data for the mlh1 rad18 strain (AID 175); details: S. cerevisiae mlh1 rad18 strain growth inhibition, active compounds read high
Method in brief: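 Growth inhibition of the yeast strain was measured after compound exposure and expressed relative to vehicle-treated controls. The strain carries defined defects in DNA damage repair.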

[7] = at 5.0 µM (retest, dose inferred, filed as 0.5)
[8] = at 50.0 µM (retest, dose inferred, filed as 5.0)

Measured: growth inhibition

COC(=O)c1ccc([As]=O)cc1N (stereo not given)
inactive: [1]; [7] 2% | [1]; [8] 6% | [2]; [7] 1% | [2]; [8] 4% | [3]; [7] -1% | [3]; [8] 4% | [4]; [7] -2% | [4]; [8] -6% | [5]; [7] 3% | [5]; [8] 2% | [6]; [7] 2% | [6]; [8] 7%
active: [1]; at 50.0 µM 98.7% | [2]; at 50.0 µM 99.5% | [3]; at 50.0 µM 99.3% | [4]; at 50.0 µM 98.5% | [5]; at 50.0 µM 98.8% | [6]; at 50.0 µM 99%

O=C1C(CCl)(CCl)CCC12CNC(Cl)(Cl)C2 (stereo not given)
inactive: [1]; [7] -1% | [1]; [8] 0% | [1]; at 50.0 µM 6.8% | [2]; [7] -1% | [2]; [8] 4% | [2]; at 50.0 µM 15.8% | [3]; [7] 1% | [3]; [8] 0% | [3]; at 50.0 µM 21.6% | [4]; [7] 1% | [4]; [8] 5% | [4]; at 50.0 µM 39.6% | [5]; [7] -3% | [5]; [8] -5% | [5]; at 50.0 µM 23.2% | [6]; [7] -1% | [6]; [8] 0% | [6]; at 50.0 µM 28.8%

COc1ccccc1[As]=[As]c1ccccc1OC (stereo not given)
inactive: [1]; [7] 30% | [2]; [7] 20% | [3]; [7] 48% | [4]; [7] 34%
active: [1]; [8] 99% | [1]; at 50.0 µM 99.5% | [2]; [8] 99% | [2]; at 50.0 µM 99.5% | [3]; [8] 99% | [3]; at 50.0 µM 99.4% | [4]; [8] 99% | [4]; at 50.0 µM 98.3% | [5]; [7] 85% | [5]; [8] 99% | [5]; at 50.0 µM 99.3% | [6]; [7] 75% | [6]; [8] 99% | [6]; at 50.0 µM 99.3%

CC[C@@]1(O)C(=O)OCc2c1cc1n(c2=O)Cc2cc3c(OC)cccc3nc2-1
active: [1]; [7] 96% | [1]; [8] 92% | [1]; at 50.0 µM 83.6% | [2]; [7] 96% | [2]; [8] 92% | [2]; at 50.0 µM 89.4% | [3]; [7] 71% | [3]; [8] 88% | [3]; at 50.0 µM 82.4% | [4]; [8] 74% | [5]; [8] 78% | [5]; at 50.0 µM 70.8% | [6]; [7] 86% | [6]; [8] 83% | [6]; at 50.0 µM 78.8%
inactive: [4]; [7] 55% | [4]; at 50.0 µM 64% | [5]; [7] 48%

CC(Cl)CN1COc2c3c(c4ccccc4c2C1)CN(CC(C)Cl)CO3 (stereo not given)
active: [1]; [8] 98% | [1]; at 50.0 µM 83.7% | [2]; [8] 99% | [3]; [8] 99% | [3]; at 50.0 µM 82.8% | [4]; [8] 95% | [4]; at 50.0 µM 77.5% | [5]; [8] 98% | [6]; [8] 97% | [6]; at 50.0 µM 81.8%
inactive: [1]; [7] 0% | [2]; [7] 2% | [2]; at 50.0 µM 68.8% | [3]; [7] -3% | [4]; [7] 0% | [5]; [7] 0% | [5]; at 50.0 µM 66.4% | [6]; [7] 0%

CC(=O)OC1CCC2C3CCC4C(F)C(=O)C(F)(F)CC4(C)C3CCC12C (stereo not given)
inactive: [1]; [7] 2% | [1]; at 50.0 µM 49% | [2]; [7] -12% | [2]; at 50.0 µM 5.6% | [3]; [7] -2% | [3]; at 50.0 µM 63.5% | [4]; [7] -3% | [4]; [8] 46% | [4]; at 50.0 µM 63% | [5]; [7] -1% | [5]; [8] 60% | [5]; at 50.0 µM 8.95% | [6]; [7] 0% | [6]; at 50.0 µM 12.7%
active: [1]; [8] 78% | [2]; [8] 93% | [3]; [8] 91% | [6]; [8] 90%

O=S(=O)(F)c1ccc(Cl)cc1
inactive: [1]; [7] 22% | [2]; [7] 4% | [2]; at 50.0 µM 20.9% | [3]; [7] 9% | [4]; [7] 3% | [4]; at 50.0 µM 49.7% | [5]; [7] 12% | [6]; [7] 13%
active: [1]; [8] 97% | [1]; at 50.0 µM 85.5% | [2]; [8] 84% | [3]; [8] 92% | [3]; at 50.0 µM 82.3% | [4]; [8] 90% | [5]; [8] 97% | [5]; at 50.0 µM 70.9% | [6]; [8] 98% | [6]; at 50.0 µM 90.8%

N#C[S-].[La+3].c1ccc(-c2ccccn2)nc1.c1ccc(-c2ccccn2)nc1.c1ccc(-c2ccccn2)nc1
inactive: [1]; [7] 61% | [2]; [7] 41% | [3]; [7] 46% | [4]; [7] 33% | [5]; [7] 60% | [6]; [7] 56%
active: [1]; [8] 98% | [1]; at 50.0 µM 91.5% | [2]; [8] 99% | [2]; at 50.0 µM 93.8% | [3]; [8] 99% | [3]; at 50.0 µM 93% | [4]; [8] 90% | [4]; at 50.0 µM 91.9% | [5]; [8] 99% | [5]; at 50.0 µM 92% | [6]; [8] 99% | [6]; at 50.0 µM 91.3%

CSCCC([NH-])C(=O)O.CSCCC([NH-])C(=O)O.[Zn+2] (stereo not given)
inactive: [1]; [7] 2% | [1]; [8] 1% | [2]; [7] 1% | [2]; [8] 1% | [3]; [7] 2% | [3]; [8] -1% | [4]; [7] 4% | [4]; [8] -6% | [5]; [7] 4% | [5]; [8] 6% | [6]; [7] 4% | [6]; [8] 3%
active: [1]; at 50.0 µM 98.2% | [2]; at 50.0 µM 99.2% | [3]; at 50.0 µM 99.2% | [4]; at 50.0 µM 99.2% | [5]; at 50.0 µM 99% | [6]; at 50.0 µM 99.3%

O=C(O)c1ccccc1.[Zn+2]
inactive: [1]; [7] 1% | [1]; [8] -5% | [1]; at 50.0 µM 19.4% | [2]; [7] 3% | [2]; [8] -10% | [2]; at 50.0 µM 8.6% | [3]; [7] 4% | [3]; [8] 9% | [3]; at 50.0 µM 15.5% | [4]; [7] -3% | [4]; [8] -21% | [4]; at 50.0 µM -74.6% | [5]; [7] -8% | [5]; [8] -1% | [5]; at 50.0 µM 45.6% | [6]; [7] 6% | [6]; [8] 10% | [6]; at 50.0 µM 1.9%
